Compound activity: PubChem BioAssay, several laboratories
ALR H2O2 inh: blocks human ALR sulfhydryl oxidase activity; P55789; purified ALR, DTT oxidation, H2O2 HRP-luminol luminescence; inhibition, % (test concentration not listed); actives 3.8% (n = 290,000); AID 485317;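 active = mean replicate inhibition above about 79%, with every replicate also reaching it, limit read from the data; inconclusive = only one of the two criteria met; inactive = mean below limit and not every replicate reaching it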
CSC inhib: blocks cancer stem cells; AID 2717; actives 1.1% (n = 300,000); inhibition, % at 7.5 µM; cancer stem cell-like cells viability, luminescence; in the data active = inhibition above about 75%; inconclusive = no clear call, values can overlap the other calls; tested in HMLE shEcad cells
PP5 primary: blocks human protein phosphatase 5 activity; P53041; inhibition, % at 6.7 µM; actives 0.18% (n = 320,000); AID 1987; purified PP5c, OMFP substrate fluorescence;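 active = inhibition above the campaign's mean inhibition across all tested compounds plus 3 SD, cut at about 9.5% in these data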;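 also: 0% = DMSO only and 100% = 100 µM cantharidin control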
PP1 counter: blocks human PP1-alpha phosphatase, a PP5 counter-screen; purified PP1alpha, OMFP fluorescence; inhibition, % at 6.7 µM; AID 2235; actives 0.9% (n = 320,000); P62136;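 active = inhibition above the mean inhibition of all tested compounds plus 3 SD, computed separately for each screening campaign, cut at about 15% in these data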
Target sequence (P62136 whole entry, looked up): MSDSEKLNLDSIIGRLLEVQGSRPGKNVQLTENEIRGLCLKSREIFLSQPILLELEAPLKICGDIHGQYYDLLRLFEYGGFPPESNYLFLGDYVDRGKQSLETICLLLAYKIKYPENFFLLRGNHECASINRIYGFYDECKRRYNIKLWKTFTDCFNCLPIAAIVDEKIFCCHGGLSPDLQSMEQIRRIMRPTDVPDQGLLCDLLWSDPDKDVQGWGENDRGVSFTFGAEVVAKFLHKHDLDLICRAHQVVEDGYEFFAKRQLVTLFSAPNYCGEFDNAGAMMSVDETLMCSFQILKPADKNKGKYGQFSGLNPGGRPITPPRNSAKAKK
Calb FLC: C. albicans growth modulation with fluconazole; C. albicans CaCi-2 (fluconazole-resistant clinical isolate) + fluconazole, Alamar Blue growth, 48 h; growth inhibition, % (concentration not given with the values); actives 0.57% (n = 300,000); AID 1979;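 active = growth inhibition above about 58% in most replicates, limit read from the data, passing the limit was not always enough; inconclusive = exactly half the replicates above a set limit; inactive = most replicates below a set limit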;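 also: all wells also contain fluconazole at 8 µg/ml as a sub-toxic cotreatment; 0% = median of DMSO wells and 100% = median of geldanamycin control wells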
Active calls of the source: *; ? = inconclusive; nt = not tested or not shown. Shown are actives, neighbours in structure and some others; about 5.4% of the full set was active somewhere.

SMILES | ALR H2O2 inh | CSC inhib | PP5 primary | PP1 counter | Calb FLC
CCn1c(C)nc2cc(C(=O)NNC(=S)Nc3ccc(Cl)cc3)ccc21 | 87.1* | -13.3 | -1.6 | -3.4 | -5.5
Cc1cccc(C(=O)N[C@H](C(=O)Nc2nc3ccccc3[nH]2)C(C)C)c1 | -4.4 | 69.1 | 3.4 | 0.5 | 8.4
CC(=O)NC(=S)Nc1ccc2oc(-c3cc(F)c(F)cc3Cl)nc2c1 | -4.8 | 1.7 | 1.4 | -3.5 | 1.2
CCN1/C(=C/c2ccc3ccccc3[n+]2CC)C=Cc2ccccc21 | 62.8 | 44.4 | 6.8 | 6.9 | 105.1*
Cc1nc2c(C)[n+](CC(=O)c3ccccc3)ccc2n1C | -0.1 | -0.2 | 1.8 | 2.7 | 3.8
N[C@@H](Cc1cc(I)c(O)c(I)c1)C(=O)O | 0.2 | 8.4 | -1.2 | 1.4 | nt
COc1ccc(-c2[nH]ncc2-c2ccc3c(c2)OCCO3)c(O)c1 | 91.7* | -11.5 | 1.6 | -1.5 | -4.4
Cc1cccc(OCc2nnc(SCC(=O)Nc3nccs3)o2)c1 | nt | -6.5 | -1.8 | -3.5 | -1.3
Clc1ccc(C2=CSC3=NCCN23)cc1Cl | 96.8* | 17.7 | -1.4 | 2.8 | 9.8
CCN(CC)c1ccc(S(=O)(=O)Nc2cc(Cl)ccc2Cl)cc1NC(=S)NC(=O)C1CCCC1 | -3.1 | 99.5* | 1.8 | 15.3* | -2.7
Cc1ccc(-c2cc(C(F)(F)F)n3nc(C(=O)Nc4c(C)n(C)n(-c5ccccc5)c4=O)cc3n2)cc1 | -3.4 | 4.5 | -0.1 | -6.8 | -0.4
O=[N+]([O-])c1cc(Cl)c(O)c2ncccc12 | nt | nt | nt | nt | 107.3*
COCCNC(=O)c1ccc(CSc2nc3ccccc3s2)cc1 | 99.0* | 12.9 | 3.1 | -4.3 | 2.8
CCOC(=O)c1ccccc1NC(=O)N1CCn2c(C)ccc2C1CC (centres undefined) | 7.1 | -7.1 | 1.6 | -5.7 | -2.4
Cc1nc(N2CCN(C(=O)c3cnccn3)CC2)c2c3c(sc2n1)CC(C(C)(C)C)CC3 (centres undefined) | nt | nt | 0.6 | 4.5 | 1.5
O=C(Nc1ccc(Cl)c(Cl)c1)O/N=C/c1ccncc1 | -11.8 | 75.3* | 0.3 | -2.2 | -3.2
O=C(CSc1c2c(nc3ccc(Cl)cc13)CCCC2)NCCCN1CCOCC1 | 97.7* | 11.2 | 0.3 | 3.1 | 4.2
CC(C)c1cc(C(=O)N2CCCC(Nc3ccc(F)cc3)C2)n[nH]1 (centres undefined) | 98.7* | 5.7 | 0.9 | 1.4 | 4.7
NC(=O)C1CCN(C(=O)c2cccc(S(=O)(=O)N3CCc4ccccc4C3)c2)CC1 | 3.2 | -6.1 | -1.9 | 2.5 | ?
NC(=S)N=Nc1c(O)n(Cc2ccccc2)c2ccccc12 | 1.7 | -2.0 | -0.1 | -0.2 | -9.6
CCCCNC(=O)c1ccc(CS(=O)(=O)c2ccc(C)cc2)o1 | 79.0* | -16.2 | -1.4 | -5.7 | 8.5
CSc1ccccc1NC(=O)CN(C)C(=O)COc1ncnc2ccccc12 | 12.0 | 8.4 | nt | nt | nt
COc1cc(-c2csc(C)n2)ccc1O | 96.1* | -12.9 | 2.0 | -1.1 | -1.7
Cc1ccc(CNc2ccc3c(c2)OCO3)cc1 | -15.4 | 23.1 | -0.6 | 12.1 | -28.7
COc1ccc(Br)cc1S(=O)(=O)N1CCCC1 | -0.6 | 4.4 | 0.4 | -2.8 | 1.5
SMILES | ALR H2O2 inh | CSC inhib | PP5 primary | PP1 counter | Calb FLC
CCCCNc1c(-c2ccc(SC(C)CC)c(OC)c2)nc2ccc(C)cn12 (centres undefined) | nt | 123.3* | 4.9 | 9.8 | 17.0
O=C1OCC/C1=C\c1ccc2c(c1)OCO2 | -5.3 | -4.1 | -0.3 | 0.2 | -0.9
COCCCNC(=O)CSc1c2c(nc3ccc(Cl)cc13)CCCC2 | 98.5* | 0.1 | 5.2 | 1.3 | 12.1
O=C(CN1C(=O)NC(CCc2ccccc2)C1=O)NC1CC1 (centres undefined) | -16.5 | -10.1 | -3.0 | 0.6 | 42.8
Cc1cc(C(F)(F)F)nn1Cc1n[nH]c(=S)n1Cc1ccccc1 | 81.6* | 10.5 | 1.4 | -2.1 | 0.2
COc1ccc(C(=O)N2CCCC(Nc3ccc(C)c(C)c3)C2)c(OC)n1 (centres undefined) | 83.3* | -14.5 | 1.1 | 1.4 | 8.2
CCNc1ccc(S(=O)(=O)N(C)C)cc1NCC(=O)Nc1ccccc1Cl | 98.7* | -6.3 | 1.1 | -5.6 | -21.6
CN1CCN(Cc2ccc(Sc3ccc(Cl)cc3)c([N+](=O)[O-])c2)CC1 | -0.6 | 86.0* | 2.1 | -2.6 | 15.9
Nc1ccc2nc(SCC(=O)Nc3ccc(N4CCOCC4)c(Cl)c3)sc2c1 | 99.2* | -0.9 | 1.4 | 0.0 | -4.7
